In PubChem BioAssay AID652015 (National Center for Advancing Translational Sciences (NCATS), 2013):
Results filed as inconclusive are left out. Active and inactive are the calls of the source. Calls come from the whole dose curve; as a rule, active = well fitted inhibition curve with a large enough effect; inconclusive = small, poorly fitted or top-dose-only effect; inactive = no such curve, though single readings can be large or run the other way.

molecular target: Coelenterazine h 2-monooxygenase (Renilla reniformis) (UniProt P27652); experiment: qHTS Assay for Inhibitors of Sea Pansy Luciferase from the GSK Published Protein Kinase Inhibitor Set; settings: purified Renilla luciferase, luminescence; series mostly up to 57.5 µM; activity change, negative = inhibition: at the top concentration
Sequence (P27652 whole entry, looked up): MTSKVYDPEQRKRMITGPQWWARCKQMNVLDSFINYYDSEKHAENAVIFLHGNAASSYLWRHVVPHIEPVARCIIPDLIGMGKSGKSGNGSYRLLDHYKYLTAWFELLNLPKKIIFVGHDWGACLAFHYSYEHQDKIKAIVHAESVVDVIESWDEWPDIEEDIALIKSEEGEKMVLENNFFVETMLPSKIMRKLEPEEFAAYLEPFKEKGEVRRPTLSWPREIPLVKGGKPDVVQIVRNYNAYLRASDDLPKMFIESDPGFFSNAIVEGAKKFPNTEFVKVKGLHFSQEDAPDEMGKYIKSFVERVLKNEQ
In short: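 qHTS (roughly 60 uM down to 300 pM) against 1 nM Renilla luciferase, substrate coelenterazine h 5 uM, Tris acetate pH 7.5 buffer with NaCl, Tween-20 and BSA. Luminescence measured after an average 2 min incubation.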
Potency is the fitted concentration of half-maximal effect.

Compound	activity change, negative = inhibition	Potency
Fc1ccc(-c2ncn(C3CCNCC3)c2-c2ccnc(Oc3cccc(C(F)(F)F)c3)n2)cc1	0.701% (inactive)	
CCC(=O)Nc1ccc(C)c(-c2ccc(C(=O)NCC3CC3)cc2)c1	8.23% (inactive)	
Fc1cccc(COc2ccc(Nc3ncnc4sc(-c5ccco5)cc34)cc2Cl)c1	45.2% (inactive)	
COc1cc2ncn(-c3cc(OCCc4ccccc4)c(C(N)=O)s3)c2cc1OC	13.2% (inactive)	
CCn1c(-c2nonc2N)nc2c(C#CC(C)(C)O)nc(CN3CCCC3)cc21	21.5% (inactive)	
CS(=O)(=O)CCNCc1ccoc1-c1ccc2ncnc(Nc3ccc(OCc4ccccc4)cc3)c2c1	39.4% (inactive)	
COc1ccc(-c2ccc3c(NC(=O)C4CC4)n[nH]c3n2)cc1	46.2% (inactive)	
Cc1c2ccc(N(C)c3ccnc(Nc4cccc(S(N)(=O)=O)c4)n3)cc2nn1C		18.3 µM (active)
CN1CCN(Cc2ccc(-c3cc4ncnc(Nc5ccc(OCc6cccc(F)c6)c(Cl)c5)c4s3)o2)CC1		20.6 µM (active)
NS(=O)(=O)c1ccc(-c2ccc3c(NC(=O)C4CC4)n[nH]c3c2)cc1	20.8% (inactive)	
O=C(Nc1n[nH]c2cc(-c3ccccc3)ccc12)C1CC1	34.2% (inactive)	
N#Cc1c(NC(=O)CN2CCOCC2)sc2c1CCCC2	10.2% (inactive)	
Cc1ccc(C(=O)NC(C)C)cc1-c1ccc(C(=O)NCC2CC2)cc1	26.6% (inactive)	
Fc1ccc(-c2ncn(CCCN3CCOCC3)c2-c2ccncc2)cc1	51.9% (inactive)	
CCCN1CCC(Oc2cc(Nc3nc(Nc4cccc(F)c4C(N)=O)c4cc[nH]c4n3)c(OC)cc2Cl)CC1	64.1% (inactive)	
COc1cccc(-n2cnc3c(NN=Cc4ccncc4)ncnc32)c1	18.6% (inactive)	
